An excerpt weighted towards active compounds, which were near 2.8% of everything screened.
CF NFkB inh – cystic fibrosis NF-kB activation inhibition. 360,000 compounds, 0.86% hits. KKLEB NF-kB-GFP reporter, PAF-induced, GFP fluorescence overnight. inhibition, % at 5 µM;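 active = at least 50% inhibition at 5 µM, scaled per plate between neutral and stimulator controls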;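 also: PAF is a Pseudomonas aeruginosa culture filtrate used as stimulus; plate controls were PAF-stimulated DMSO wells for no effect and unstimulated DMSO wells for full effect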
B2AR ag – human beta-2 adrenergic receptor agonism by FAP; P07550; Am2.2-beta2AR cells, FAP receptor internalization, flow cytometry; AID 504454; 340,000 compounds, 0.43% hits; response, % (concentration not given with the values);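 active = response above a set limit, near 3 SD of response in nonfluorescent compounds, cut at about 42% in these data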
Target sequence (P07550 whole entry, looked up): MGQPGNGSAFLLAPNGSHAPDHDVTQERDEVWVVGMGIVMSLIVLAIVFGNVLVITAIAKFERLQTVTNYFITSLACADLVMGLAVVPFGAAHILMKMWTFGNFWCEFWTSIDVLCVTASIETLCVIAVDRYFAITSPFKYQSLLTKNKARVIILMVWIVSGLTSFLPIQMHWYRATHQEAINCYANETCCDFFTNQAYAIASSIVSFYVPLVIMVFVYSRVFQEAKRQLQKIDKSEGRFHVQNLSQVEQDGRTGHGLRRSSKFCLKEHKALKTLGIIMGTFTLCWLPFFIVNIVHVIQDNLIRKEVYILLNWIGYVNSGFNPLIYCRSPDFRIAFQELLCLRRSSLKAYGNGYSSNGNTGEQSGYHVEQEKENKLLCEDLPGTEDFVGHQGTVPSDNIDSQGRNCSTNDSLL
Peg3 promoter – Peg3 promoter activity inhibition | HeLa PEG-Prom luciferase reporter, luminescence, overnight | 360,000 compounds, 1.7% hits | inhibition, % at 20 µM;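 active = inhibition of at least 50% at 20 µM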
MITF TRPM1 inh – inhibitors of MITF-driven TRPM1 promoter in melanoma cells; SK-MEL-5 TRPM1 promoter luciferase, 24 h; inhibition, % at 12.5 µM; 330,000 compounds, 0.83% hits;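 active = mean inhibition across replicates of 60% or more, whatever share of single replicates reaches that level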
KKLEB cytotox – reduces viability of KKLEB cystic fibrosis airway cells; 360,000 compounds, 0.36% hits; KKLEB CF airway cells viability, ATPlite luminescence, overnight; stronger effect = lower value; cells stimulated with P. aeruginosa culture filtrate; activity change (cytotoxicity), % at 5 µM; AID 602141;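 active = corrected activity change at or below -50% at 5 µM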
HIF-2a inh – HIF-2a inhibition. 786-0 RCC cells HIF-2a reporter, luciferase luminescence, overnight. inhibition, % at 18.8 µM. 360,000 compounds, 0.72% hits. AID 624352;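 active = inhibition of the luminescence signal of 40% or more relative to plate controls, in a single-dose primary screen at 18.75 µM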
CF NFkB conf – confirmation of cystic fibrosis induced NF-kB inhibitors; shares compounds with CF NFkB inh; KKLEB CF airway cells, PAF-induced NF-kB-GFP fluorescence, overnight; inhibition, % at 5 µM; 1,300 compounds, 64% hits; in the data active = inhibition above about 40%;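 also: stimulus PAF is a Pseudomonas aeruginosa filtrate and not platelet activating factor; plate controls were DMSO wells with stimulus for no effect and unstimulated DMSO wells for full effect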
* = called active by the depositor; · = no result given; ! = not confirmed by another sample.

SMILES	CF NFkB inh	B2AR ag	Peg3 promoter	MITF TRPM1 inh	KKLEB cytotox	HIF-2a inh	CF NFkB conf
CC(C)Cn1c(C(C)C)nc([N+](=O)[O-])c1S(=O)(=O)c1ccc(F)cc1	58*	5	34	49	-36	37	5
CCN(C(=O)c1cc(S(=O)(=O)N2CCCCC2)c[nH]1)c1ccc(OC)cc1	50*	-2	13	-8	-12	13	46*
Cc1ccc(C(=O)Nc2cccc(C(F)(F)F)c2)cc1NC(=O)c1nccn1C	19	9	4	·	3	-9	·
O=C1C(=Cc2cccc(O)c2O)SC(=S)N1CCCN1CCOCC1	14	·	-22	·	10	5	·
CCN1CCN(Cc2ccc(NC(=O)c3ccc(C)c(NC(=O)N4CCNC4=O)c3)cc2C(F)(F)F)CC1	50*	13	0	12	-1	3	60*
CC(CCc1ccccc1)NC(=O)c1ccccc1 (stereo not drawn)	10	-2	-8	-7	-2	-21	·
C=C(C)c1cccc(C(C)(C)NC(=O)N2CCN(C(=O)OCC)CC2)c1	-7	·	4	·	-2	18	·
Cc1ccc2cc(/C=C/C(=O)c3ccco3)c(Cl)nc2c1	64*	56*	-165	·	-31	-224	-101
CC1CCN(Cc2c(C(=O)N/N=C/c3ccc(C(C)(C)C)cc3)nnn2-c2nonc2N)CC1	53*	1	106*	23	-41	24	63*
COc1ccc(/C=N/Nc2nc(N3CCCCC3)nc(N3CCCCC3)n2)cc1[N+](=O)[O-]	-19	11	13	-3	10	-2	·
O=C1/C(=C/c2cccnc2)CCc2c1[nH]c1ccccc21	70*	-10	-127	-81	-14	-200	84*
Cc1cc(C(=O)Nc2cc(C)n(Cc3ccc(Cl)cc3)n2)no1	-15	-5	-11	8	7	-39	·
COc1ccc(-c2ccc(CN3C(C(C)C)C(=O)N(Cc4cn(CC5CCCCC5)nn4)CCS3(=O)=O)cc2)cc1OC (stereo not drawn)	43	·	16	·	-16	23	·
Cc1cccc(N=C2NC(=O)S/C2=C\c2ccco2)c1	-10	0	3	3	-14	-23	·
CC(C)c1ccc(NC(=O)C2(C)Cc3c(-c4ccc(C(N)=O)cc4)ccnc3O2)cc1 (stereo not drawn)	-90	·	1	·	-7	24	·
Cc1nc(NC(=O)c2ccccc2)sc1-c1cc(C(=O)N2CCOCC2)nn1Cc1ccccc1	9	·	3	·	-16	-1	·
O=C(CCC1CCN(C(=O)CC2=CCCCC2)CC1)NCc1ccc(F)cc1	10	·	1	·	-4	13	·
Fc1cccc(Cc2c(-c3cccc(Cl)c3)nc3c(Cl)cc(C(F)(F)F)cn23)c1	2	·	-47	·	-10	-15	·
O=[N+]([O-])c1ccc2c([N+](=O)[O-])ccc3c2c1CC3	-109	·	10	·	-4	-2	·
O=S(=O)(/N=C/c1ccccc1O)c1cccs1	-12	3	2	-5	13	2	·
Brc1ccc2ncnc(NCc3ccco3)c2c1	54*	-3	-40	-6	-8	-18	58*
CCC(C(=O)OCC(=O)C1(O)CCC2C3CCC4=CC(=O)CCC4(C)C3C(O)CC21C)C(C)C (stereo not drawn)	56*	6	29	-2	5	0	10
CCC(C(=O)NC(C)(C)C)n1c(-c2cccc(NC(C)=O)c2)nc2ccccc21 (stereo not drawn)	·	·	·	·	·	-3	·
CC1(C)O[C@@H]2C[C@H]3[C@@H]4C[C@H](F)C5=CC(=O)CC[C@]5(C)[C@H]4[C@@H](O)C[C@]3(C)[C@]2(C(=O)CO)O1	74*	4	-8	-19	-14	27	17
O=C(c1cc([N+](=O)[O-])ccc1N1CCOCC1)N1CCN(c2ccccc2)CC1	53*	20	-11	57	-37	22	59*
CC1(C)OC2CC3C4CCC5=CC(=O)C=CC5(C)C4(F)C(O)CC3(C)C2(C(=O)CO)O1 (stereo not drawn)	67*	·	-3	·	13	22	9
COc1ccc(C2CC(c3cccs3)=NN2C(=O)CCC(=O)O)cc1 (stereo not drawn)	-2	-6	1	3	15	-3	·
CC(C)C[C@H]1CNC(=S)N1C[C@H]1CCCN1C[C@H](Cc1ccccc1)N1C[C@H](Cc2ccc(O)cc2)N(CCc2ccccc2)C1=S	66*	·	12	·	-11	-14	31

Bioassay records (PubChem BioAssay)
